Measured values reported in PubChem BioAssay (NCI).
About 83,000 compounds went through this panel and 20% of them were active in at least one assay; those are over-represented in the sample as a whole.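 Single-concentration screen, 48 h exposure, 96-well plates. Endpoint: percent growth. Below 10 = active.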 Unmarked numbers belong to inactive results. Activity calls are given as the source filed them.

Tests used:
Experiment in all cases: NCI-60 one-dose screen, 48 h (100 = growth as untreated, 0 = no growth, -100 = all killed)
Conditions in all cases: 10 µM unless noted
DU-145 prostate = tested on: DU-145 prostate
K-562 leukemia = tested on: K-562 leukemia
MALME-3M melanoma = tested on: MALME-3M melanoma
MDA-MB-231 breast = tested on: MDA-MB-231 breast
RXF 393 renal = tested on: RXF 393 renal
SF-268 CNS = tested on: SF-268 CNS
SF-295 CNS = tested on: SF-295 CNS
SF-539 CNS = tested on: SF-539 CNS
UACC-257 melanoma = tested on: UACC-257 melanoma
M14 melanoma = tested on: M14 melanoma
HCT-15 colon = tested on: HCT-15 colon
HT29 colon = tested on: HT29 colon
SNB-75 CNS = tested on: SNB-75 CNS
SNB-19 CNS = tested on: SNB-19 CNS
U251 CNS = tested on: U251 CNS
PC-3 prostate = tested on: PC-3 prostate
SK-MEL-5 melanoma = tested on: SK-MEL-5 melanoma
UACC-62 melanoma = tested on: UACC-62 melanoma
LOX IMVI melanoma = tested on: LOX IMVI melanoma
SK-MEL-28 melanoma = tested on: SK-MEL-28 melanoma

COc1cccc(-c2nn(-c3ccccc3)cc2-c2ccnc(NCCCNC(=O)c3cccc(C(F)(F)F)c3)c2)c1
growth (DU-145 prostate): 52.3% | growth (K-562 leukemia): 18% | growth (MALME-3M melanoma): 9.81% (active) | growth (MDA-MB-231 breast): 23.6% | growth (RXF 393 renal): 36% | growth (SF-268 CNS): 57.4% | growth (SF-295 CNS): 27.3% | growth (SF-539 CNS): 30.6% | growth (UACC-257 melanoma): 12.1% | growth (M14 melanoma): 28.2% | growth (HCT-15 colon): 21% | growth (HT29 colon): 8.77% (active) | growth (SNB-75 CNS): 58.6% | growth (SNB-19 CNS): 45.3% | growth (U251 CNS): 24.7% | growth (PC-3 prostate): 13.3% | growth (SK-MEL-5 melanoma): -64.4% (active) | growth (UACC-62 melanoma): 23.9% | growth (LOX IMVI melanoma): 28% | growth (SK-MEL-28 melanoma): 50.3%

O=C(CSc1nccc(Nc2ccc(S(=O)(=O)Nc3nccs3)cc2)n1)c1ccc(F)cc1
growth (DU-145 prostate): 105% | growth (K-562 leukemia): 113% | growth (MALME-3M melanoma): 103% | growth (MDA-MB-231 breast): 113% | growth (RXF 393 renal): 112% | growth (SF-268 CNS): 105% | growth (SF-295 CNS): 103% | growth (SF-539 CNS): 100% | growth (UACC-257 melanoma): 96.5% | growth (M14 melanoma): 101% | growth (HCT-15 colon): 98.1% | growth (HT29 colon): 106% | growth (SNB-75 CNS): 94% | growth (SNB-19 CNS): 100% | growth (U251 CNS): 102% | growth (PC-3 prostate): 96.1% | growth (SK-MEL-5 melanoma): 98.7% | growth (UACC-62 melanoma): 94.5% | growth (LOX IMVI melanoma): 97.5% | growth (SK-MEL-28 melanoma): 106%

CCOC(=O)/C=C/c1cc2cc(-c3csc4ccccc34)ccc2[nH]1
growth (DU-145 prostate): 89.5% | growth (K-562 leukemia): 25.4% | growth (MALME-3M melanoma): 76.9% | growth (MDA-MB-231 breast): 56.9% | growth (RXF 393 renal): 83.4% | growth (SF-268 CNS): 74.8% | growth (SF-295 CNS): 64.6% | growth (SF-539 CNS): 77.6% | growth (UACC-257 melanoma): 69.5% | growth (M14 melanoma): 68.1% | growth (HCT-15 colon): 56.8% | growth (HT29 colon): 21.9% | growth (SNB-75 CNS): 97.5% | growth (SNB-19 CNS): 101% | growth (U251 CNS): 78.2% | growth (PC-3 prostate): 62% | growth (SK-MEL-5 melanoma): 87.6% | growth (UACC-62 melanoma): 67.5% | growth (LOX IMVI melanoma): 64.7% | growth (SK-MEL-28 melanoma): 104%

O=C(Nc1cccc(C(F)(F)F)c1)Nc1cccc(C(F)(F)F)c1
growth (DU-145 prostate): 25% | growth (K-562 leukemia): 11.5% | growth (MALME-3M melanoma): -17.1% (active) | growth (MDA-MB-231 breast): -34.8% (active) | growth (RXF 393 renal): 22.7% | growth (SF-268 CNS): 22.7% | growth (SF-295 CNS): 4.86% (active) | growth (SF-539 CNS): 19.5% | growth (UACC-257 melanoma): -32.9% (active) | growth (M14 melanoma): 13% | growth (HCT-15 colon): 10.7% | growth (HT29 colon): 3.56% (active) | growth (SNB-75 CNS): 11.1% | growth (SNB-19 CNS): 10.7% | growth (U251 CNS): -15.3% (active) | growth (PC-3 prostate): 6.31% (active) | growth (SK-MEL-5 melanoma): -72.5% (active) | growth (UACC-62 melanoma): 10.6% | growth (LOX IMVI melanoma): 8.64% (active) | growth (SK-MEL-28 melanoma): 26.8%

Cc1c(C)c2c(c(C)c1OCC(=O)O)CC[C@@](C)(CCC[C@@H](C)CCC[C@@H](C)CCCC(C)C)O2
growth (DU-145 prostate): 6.97% [50 µM] (active) | growth (K-562 leukemia): 6.54% [50 µM] (active) | growth (MALME-3M melanoma): -35.8% [50 µM] (active) | growth (MDA-MB-231 breast): -2.79% [50 µM] (active) | growth (RXF 393 renal): -34.5% [50 µM] (active) | growth (SF-268 CNS): -5.58% [50 µM] (active) | growth (SF-295 CNS): 35.8% [50 µM] | growth (SF-539 CNS): -7.25% [50 µM] (active) | growth (UACC-257 melanoma): 38.7% [50 µM] | growth (M14 melanoma): -19.2% [50 µM] (active) | growth (HCT-15 colon): -28.5% [50 µM] (active) | growth (HT29 colon): 6.19% [50 µM] (active) | growth (SNB-75 CNS): 67.6% [50 µM] | growth (SNB-19 CNS): 17% [50 µM] | growth (U251 CNS): -30.3% [50 µM] (active) | growth (PC-3 prostate): -16% [50 µM] (active) | growth (SK-MEL-5 melanoma): -77.1% [50 µM] (active) | growth (UACC-62 melanoma): -75.2% [50 µM] (active) | growth (LOX IMVI melanoma): -83.9% [50 µM] (active) | growth (SK-MEL-28 melanoma): -15.1% [50 µM] (active)

COc1cc(/C=C/C(=O)c2ccc(Nc3nc(Nc4ccc(F)cc4)nc(Nc4ccc(Cl)cc4)n3)cc2)cc(OC)c1OC
growth (DU-145 prostate): 68.5% | growth (K-562 leukemia): 35.8% | growth (MALME-3M melanoma): 56.2% | growth (MDA-MB-231 breast): 62.6% | growth (RXF 393 renal): -31.1% (active) | growth (SF-268 CNS): 74.8% | growth (SF-295 CNS): 369% | growth (SF-539 CNS): 67.7% | growth (UACC-257 melanoma): 102% | growth (M14 melanoma): 65.6% | growth (HCT-15 colon): 55% | growth (HT29 colon): 3.82% (active) | growth (SNB-75 CNS): 0.259% (active) | growth (SNB-19 CNS): 101% | growth (U251 CNS): 27.5% | growth (PC-3 prostate): 21.4% | growth (SK-MEL-5 melanoma): 33.5% | growth (UACC-62 melanoma): 56.5% | growth (LOX IMVI melanoma): 37.3% | growth (SK-MEL-28 melanoma): -32.9% (active)

CC(=O)OC1CCC2(C)C(=CC3C4CCC(=O)C4(C)CCC32)C1 (stereo not given)
growth (DU-145 prostate): 101% | growth (K-562 leukemia): 95% | growth (MALME-3M melanoma): 112% | growth (MDA-MB-231 breast): 98.2% | growth (RXF 393 renal): 115% | growth (SF-268 CNS): 96% | growth (SF-295 CNS): 95.5% | growth (SF-539 CNS): 99.1% | growth (UACC-257 melanoma): 110% | growth (M14 melanoma): 98% | growth (HCT-15 colon): 98.2% | growth (HT29 colon): 99.7% | growth (SNB-75 CNS): 83.8% | growth (SNB-19 CNS): 98.6% | growth (U251 CNS): 98.5% | growth (PC-3 prostate): 101% | growth (SK-MEL-5 melanoma): 105% | growth (UACC-62 melanoma): 101% | growth (LOX IMVI melanoma): 100% | growth (SK-MEL-28 melanoma): 102%
